# Compounds with a hit are over-represented: about 3.3% of the library has one in this group of screens.
# Tau fluor counter – Counterscreen qHTS for Inhibitors of Tau Fibril Formation, Fluorescence Polarization. hit rate 0.93% among 280,000. Potency, µM (highest dose often 57.7 µM). tau K18 P301L Alexa594 fluorescence, heparin fibrillization; note: nearly all actives have a fitted effect of over 55% in size
#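 Human tau K18 P301L (15 uM unlabeled, 0.24 uM Alexa 594-labeled) in 100 mM sodium acetate pH 7 with 20 uM heparin, 6 hr at 37 C. ThT 30 uM added, 1 hr ambient; Alexa 594 FP and total fluorescence read at 555/632 nm.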
# Luc counter – Counterscreen for Luciferase (Kinase-Glo TM) Inhibition | Luciferin 4-monooxygenase (Photuris pensylvanica), Q27757 | Kinase-Glo luciferase, ATP luminescence, 8 min | Potency, µM (titrated, usually from 38.3 µM), usual class: inhibitors | hit rate 0.28% among 200,000; note: nearly all actives have a fitted effect of over 60% in size
#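 Compound is pinned into ATP-containing buffer (10 uM ATP, imidazole pH 7.2, 7 mM MgCl2). Kinase-Glo luciferase reagent is then added. Light output is recorded following an 8-min room-temperature incubation.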
# Tau fibril FP – qHTS for Inhibitors of Tau Fibril Formation, Fluorescence Polarization; hit rate 0.39% among 280,000; K18 P301L tau heparin fibrillization, Alexa594 FP, 6 h; Microtubule-associated protein tau (Homo sapiens), P10636; Potency, µM (series often up to 57.7 µM), hits mostly inhibitors; note: nearly all actives have a fitted effect of over 55% in size
# Target sequence (P10636 561-689 P618L limits assumed): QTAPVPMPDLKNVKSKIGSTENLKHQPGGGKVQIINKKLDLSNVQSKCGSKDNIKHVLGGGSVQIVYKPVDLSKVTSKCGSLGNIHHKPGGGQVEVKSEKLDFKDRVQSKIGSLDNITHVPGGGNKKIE
#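 Steps: dispense K18 P301L tau (15 uM plus 0.24 uM Alexa 594 tracer, final) in pH 7 sodium acetate; add compound; add heparin (20 uM final); incubate 6 hr, 37 C; add ThT (30 uM final); after 1 hr ambient, read FP.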
# Tau ThT inhib – qHTS for Inhibitors of Tau Fibril Formation, Thioflavin T Binding; Microtubule-associated protein tau (Homo sapiens), P10636; AID 1460, 2008; hit rate 2.1% among 270,000; recombinant tau K18 P301L (four-repeat tau fragment), heparin-induced fibrillization, ThT fluorescence; Potency, µM (titrated, usually from 57.4 µM), actives largely listed as inhibitors; note: nearly all actives have a fitted effect of over 55% in size
#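 Aggregation was driven by heparin (20 uM final) acting on recombinant tau […] bearing P301L in 100 mM sodium acetate pH 7; fibrils were detected with Thioflavin T.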
# NPSR antag – qHTS Assay for Antagonists of the Neuropeptide S Receptor: cAMP Signal Transduction. Q6W5P4. CHO-NPSR cells, cAMP TR-FRET, antagonist mode. Potency, µM (doses to about 38.3 µM), actives largely listed as inhibitors. hit rate 1% among 220,000. AID 1461, 2008; note: nearly all actives have a fitted effect of over 50% in size
# Target sequence (Q6W5P4 whole entry, looked up): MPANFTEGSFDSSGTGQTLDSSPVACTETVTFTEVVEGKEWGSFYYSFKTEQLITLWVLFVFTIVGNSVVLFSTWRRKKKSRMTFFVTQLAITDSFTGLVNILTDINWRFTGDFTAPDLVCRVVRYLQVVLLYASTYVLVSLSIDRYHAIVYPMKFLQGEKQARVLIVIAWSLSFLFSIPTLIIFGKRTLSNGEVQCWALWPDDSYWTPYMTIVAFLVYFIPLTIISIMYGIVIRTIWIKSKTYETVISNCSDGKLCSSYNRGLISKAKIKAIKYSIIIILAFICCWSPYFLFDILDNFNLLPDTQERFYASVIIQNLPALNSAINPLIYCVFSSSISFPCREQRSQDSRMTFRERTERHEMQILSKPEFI
# A number is an active result; – = inactive; ? = inconclusive; · = no result shown; [ ] = remark or other dose. Calls come from the whole dose curve; as a rule, active = well fitted curve in the direction sought with a large enough effect; inconclusive = small, poorly fitted or top-dose-only effect, or another doubt; inactive = no such curve, though single readings can be large; an effect the other way counts as inactive or inconclusive.
SMILES,Tau fluor counter,Luc counter,Tau fibril FP,Tau ThT inhib,NPSR antag
CCc1nc2cccnc2n1-c1ccc(CC(=O)Nc2ccccc2Cl)cc1,–,·,–,–,·
CN1CCCc2cc(C=O)ccc21,–,–,?,?,–
O=C(Nc1ccc(Cl)c(Cl)c1)Nc1ccc(Br)cc1F,?,–,7.08µM,?,–
O=C(Nc1nnc(S(=O)(=O)N2CCCCCC2)s1)c1ccccc1,?,·,–,14µM,·
O=C1Nc2ccccc2/C1=N/N=C/c1cccc(O)c1,?,·,–,11µM,–
O=C1ON=C(c2ccccc2)/C1=C/c1ccc(OS(=O)(=O)c2ccccc2)cc1,–,–,–,?,6.3µM
CN1c2ccsc2C(O)=C(C(=S)Nc2ccc(F)c(Cl)c2)S1(=O)=O,?,–,?,20µM,–
O=C(Nc1ccccc1)Nc1ccccc1Br,–,–,–,–,–
O=C(Nc1ccc(Br)cc1)C1CCN(c2ncccn2)CC1,–,·,–,–,·
COc1ccc(OC)c(Nc2nc3ccccc3n3c(C)nnc23)c1,–,·,–,–,·
Cc1cccc(NC(=O)NCCOCCn2c(=O)oc3ccccc32)c1C,–,·,–,–,·
CC(C)NC(=O)c1ccc(-n2c(=S)[nH]c3ccccc3c2=O)cc1,–,–,–,–,–
CC(C)(C)C1=CC=C(C(C)(C)C)C(=O)C1=O,?,·,17.8µM,17.8µM,–
COc1ccccc1/C=C1\S/C(=N/NC(=O)c2cccc(Br)c2)NC1=O,?,–,–,13µM,–
CC(=O)C1=C(C)NC(SCC(=O)c2ccc(C)cc2)=C(C#N)C1c1ccco1 (stereo not drawn),14.1µM[quencher],–,?,15.8µM,–
COc1ccc(C2CC(c3ccccc3)=NN2c2ccc(S(N)(=O)=O)cc2)cc1 (stereo not drawn),?,·,–,?,?
CC(=O)/C(=C/c1ccc(N(C)C)cc1)C(=O)c1ccccc1,?,–,–,18µM,–
Cc1ccc(-c2ccc(/C=C3\C(=O)ON=C3c3ccccc3)o2)c([N+](=O)[O-])c1,?,–,–,16µM,7.9µM
CC(=O)c1cccc(NC(=O)C2CCN(c3nnc(-n4cccc4)s3)CC2)c1,–,·,–,–,·
Cc1cc(N/N=C/c2ccc(N(C)C)cc2)nc(NCc2ccccc2)n1,7.94µM[quencher],·,–,3.98µM,10µM
CCN1CCN(c2csc3ccc(C)cc3c2=O)CC1,–,·,–,?,·
Clc1cccc(CNc2ncnc3c2nc2n3CCCC2)c1,–,·,–,?,·
CC1(C)Cc2c(c(N3CCOCC3)nc3snc(N)c23)CO1,–,–,?,13µM,–
O=C(OCc1csc(Nc2ccccc2)n1)c1ccc(Cl)cc1,13µM[quencher],–,?,?,–
CCC1=NN2C(=N)/C(=C\c3ccc(OCc4cc(=O)n5nc(CC)sc5n4)c(OC)c3)C(=O)N=C2S1,–,–,–,11µM,–
SMILES,Tau fluor counter,Luc counter,Tau fibril FP,Tau ThT inhib,NPSR antag
O=C(N/N=C/c1cccc([N+](=O)[O-])c1O)c1cccs1,–,–,–,5µM,–
C/C(=N\Nc1ccccc1)c1cc2ccccc2oc1=O,?,–,?,11µM,–
CC1=NC(=O)C(N=Nc2cccc(O)c2)N1c1ccccc1 (stereo not drawn),?,–,–,5µM,–
Cc1ccsc1/C=C1/C(=O)NN(c2ccccc2)C1=O,–,?,–,?,–
CCc1ccc(C2Sc3ccccc3NC3=C2C(=O)c2ccccc23)cc1 (stereo not drawn),2.5µM[quencher],·,?,?,·
Cc1[nH]c(-c2ccc3c(c2)OCO3)nc1C(=O)O,–,11µM,–,–,–
CC(C)N1C(=O)/C(=C\c2nc3ccccc3c(=O)[nH]2)c2ccccc21,?,–,–,28µM,–
Cc1ccc2nc3c(cc(C(=O)NCC4CCCO4)c(=N)n3C(C)C)c(=O)n2c1 (stereo not drawn),–,·,–,?,·
CCCC(=O)O[C@]1(C(=O)CCl)[C@@H](C)C[C@H]2[C@@H]3CCC4=CC(=O)C=C[C@]4(C)[C@@]3(F)C(=O)C[C@@]21C,–,–,–,?,3.16µM
c1ccc2c3c([nH]c2c1)-c1[nH]ncc1CC3,?,–,?,?,–
CC(=O)Nc1cccc(-c2nnc(SCC(=O)c3cc([N+](=O)[O-])ccc3Br)o2)c1,14.1µM[quencher],·,–,?,·
O=C(O)c1cc(-c2ccc(/C=C3\NC(=O)N(c4ccc(Cl)cc4)C3=O)o2)ccc1Cl,–,–,–,?,–
CCCn1c(C)nc2c(NCCCCN3CCCC3)nc(C)nc21,–,–,–,–,·
CCCOC(=O)c1ccc(Oc2c(-c3ccc(OCC)cc3O)n[nH]c2C)cc1,7.9µM[quencher],–,?,–,?
CCCCN(CC)CCCNC(=O)Nc1sc2nc3n(c(=O)c2c1C)CCC(C)CC3 (stereo not drawn),?,·,–,–,·
Cc1ccc(C(=O)N2CCSC2=S)cc1,–,–,–,?,–
Cc1c(O)c2ccccc2oc1=O,–,·,–,·,–
COc1ccc(C2c3[nH]c4ccc(OC)cc4c3CCN2C(=O)Nc2ccccc2)cc1 (stereo not drawn),?,·,–,–,·
CN(C)c1ccc(C(=O)Nc2sc(Nc3ccccc3)nc2C(N)=O)cc1,11µM[quencher],·,–,1.1µM,·
CCOC(=O)c1c(NC(=O)CSc2c[nH]c3ccccc23)sc2c1CCC2,10µM[quencher],–,?,–,–
CN1CCSc2ccc(C(=O)NCc3ccccc3)cc21,–,·,–,–,·
CC(NC(=O)Cn1ncc2c3ccccc3n(Cc3ccc(F)cc3)c2c1=O)c1ccccc1 (stereo not drawn),–,·,–,–,·
Cc1ccccc1OCc1nc(-c2ccc(NC(=O)c3ccc4c(c3)OCO4)cc2)no1,?,–,?,?,10µM
CC(C)(C)c1ccc(C2NC(=O)c3n[nH]c(-c4cccs4)c32)cc1 (stereo not drawn),–,·,–,–,·
CCOc1ccc(CCNC(=O)CSc2nnnn2-c2ccccc2)cc1OCC,–,·,–,–,·
COc1cc(/C=C2/C(=O)NN(c3cccc(F)c3)C2=O)ccc1OC(=O)c1ccco1,–,–,–,?,?
Cc1cc(C)c2sc(NC(=O)c3ccc(S(=O)(=O)N4CCOCC4)cc3)nc2c1,–,·,?,–,·
Cc1[nH]c2ccccc2c1/C=N/n1cnnc1,–,–,–,–,–

# High-throughput results deposited in PubChem BioAssay by National Center for Advancing Translational Sciences (NCATS).
